Source: PubChem (National Center for Advancing Translational Sciences (NCATS))
FMDV RLuc = shows antiviral activity in FMDV Renilla assay; FMDV replicon cells, Renilla luciferase signal; Potency, µM (series often up to 57.5 µM), actives largely listed as inhibitors; 0.32% of 120,000 active; note: nearly all actives have a fitted effect of over 55% in size
FMDV FLuc = antivirals against foot and mouth disease virus; Potency, µM (series often up to 57.5 µM), usual class: inhibitors; FMDV antiviral cell assay, firefly luciferase signal; AID 1745856; 0.23% of 120,000 active; note: nearly all actives have a fitted effect of over 60% in size
Of the large screens only hits and unclear results are named; the others gave an inactive call. The list is not random: actives were taken first. Their share in the collection is about 0.51%. Calls come from the whole dose curve.

COc1ccc(F)cc1C(=O)/C=C/c1cccc(C#N)c1	FMDV RLuc inconclusive, FMDV FLuc 3.5µM
CCNc1nc(-c2ccc(S(=O)(=O)N3CCCCCC3)cc2)cs1	none
CCN1CCN(CCOc2ccc3c(=O)c(-c4ccc(Cl)cc4)coc3c2)CC1	FMDV RLuc 17.8µM
Cc1nnc(NC(=O)NCC(C)(C)N2CCN(C)CC2)s1	none
C=C(C)COc1ccc2c(=O)c(Oc3ccc(OC)cc3)c(C)oc2c1	none
CCN1CCN(C(C(=O)O)c2c[nH]c3cc(NC(=O)c4ccccc4)ccc23)CC1 (configuration not stated)	FMDV FLuc 13µM
COc1ccccc1Oc1coc2cc(OCc3ccccc3C)ccc2c1=O	none
CC(NC(=O)CCCc1c[nH]c2ccccc12)c1ccncc1 (configuration not stated)	none
Fc1ccccc1-c1nc(-c2cccc(Br)c2)no1	none
COc1ccccc1C(=O)Nc1nc(-c2ccc(Br)cc2)ns1	none
Cn1c(=O)c2c(ncn2Cc2ccc(F)cc2)n(C)c1=O	none
O=C(NC1CCCCC1C(F)(F)F)c1ccc2ncsc2c1 (configuration not stated)	FMDV FLuc 8.9µM
COC(=O)C1CN(Cc2ccc(OC)cc2)CCS(=O)(=O)N1Cc1ccc(Cl)cc1 (configuration not stated)	none
Cc1cccc(CN2CCN(C(=O)c3n[nH]c(=O)c4ccccc34)CC2)c1	FMDV RLuc inconclusive, FMDV FLuc 14.1µM
CCN1CCN(CCOc2ccc3c(=O)c(-c4ccc(Br)cc4)coc3c2)CC1	FMDV RLuc inconclusive
COc1ccccc1-c1cc2nc(C)c(CCC(=O)Nc3cc(C)ccc3C)c(C)n2n1	FMDV FLuc 35µM
CCOC(=O)c1ccc(/C=C/c2ccccn2)cc1	none
Cc1ccc2cc(C(=O)NCc3ccc(N4CCC(C)CC4)nc3)c(C)nc2c1	FMDV RLuc 1µM, FMDV FLuc inconclusive
CN(Cc1cccs1)C(=O)CCl	FMDV RLuc 28µM, FMDV FLuc inconclusive
CCNc1cc(C)nc(Nc2ccc(NC(=O)c3ccccc3F)cc2)n1	FMDV RLuc 28µM, FMDV FLuc inconclusive
O=c1[nH]c(=O)n(Cc2ccco2)c2nccc(-c3ccc4c(c3)OCO4)c12	none
O=C(Nc1cccc(C(F)(F)F)c1)C(=Cc1cccc(Oc2ccccc2)c1)C(=O)Nc1cccc(C(F)(F)F)c1	FMDV RLuc 4µM, FMDV FLuc 4.5µM
COc1ccc(-c2noc(CCCC(=O)Nc3ccc(S(=O)(=O)N4CCCCCC4)cc3)n2)cc1	FMDV RLuc inconclusive, FMDV FLuc 32µM
O=C(CCCc1c[nH]c2ccccc12)Nc1cccc2cnccc12	FMDV RLuc 11.2µM, FMDV FLuc inconclusive
Cc1ccc(N2C(=O)CSC23C(=O)N(CC(=O)Nc2ccc(C(C)C)cc2)c2ccccc23)cc1C (configuration not stated)	FMDV FLuc inconclusive
CCCCCCCCCCCCCCCC[N+](C)(C)Cc1ccccc1	none
CCN(Cc1cccs1)C(=O)CCl	none
CC(C)c1ccc(/C=C(/C#N)C(=O)Nc2cccc3ncccc23)cc1	none
Cc1nccc(CNC(=O)c2ccc3ncsc3c2)n1	none
COC(=O)C1CN(Cc2ccc(OC)cc2)CCS(=O)(=O)N1Cc1ccc(C(F)(F)F)cc1 (configuration not stated)	FMDV RLuc inconclusive, FMDV FLuc 32µM
Nc1nc(Nc2ccc(F)cc2)nc(-c2cc3ccccc3o2)n1	none
O=C(/C=C/c1ccco1)OC(C(=O)c1ccccc1)c1ccccc1 (configuration not stated)	none
Cc1nn(C)cc1S(=O)(=O)Nc1ccn(Cc2c(Cl)cccc2Cl)n1	none
CCCCc1ccc(NC(=O)COc2cccc3c(=O)n(C)ccc23)cc1	FMDV RLuc 8.9µM, FMDV FLuc inconclusive
COc1ccc(C(=O)Nc2ccc(N3CCN(S(C)(=O)=O)CC3)cc2)cc1OC	none
Oc1ccc2cccc(O)c2c1	none
O=C(CCc1ncc(-c2c(F)cccc2F)o1)NCC(=O)Nc1ccccc1Br	none
Cn1c(=O)c2c(ncn2CC(=O)OCc2cccc3ccccc23)n(C)c1=O	none
CCCC(=O)Nc1ccc(O)c(-c2nc3cc(C)cc(C)c3o2)c1	none
CCCCCCCCCCCCCC[N+](C)(C)Cc1ccccc1	FMDV RLuc 25µM, FMDV FLuc inconclusive
CC(C)(CNC(=O)c1cc(-c2ccccc2F)on1)N1CCOCC1	none
Clc1cccc(N2CCN(c3ncnc4c3nc3n4CCCC3)CC2)c1	FMDV RLuc inconclusive
CC(NC(=O)c1nn(C)c(=O)c2ccccc12)c1ccccc1 (configuration not stated)	none
Cc1ccc2nc(/C(C#N)=C/c3ccco3)[nH]c2c1	none
Cc1cccc(NC(=O)c2ccc3c(c2)NC(=O)CS3)c1	none
CNC(=O)c1cccc(OCc2coc(-c3cccc(F)c3)n2)c1	FMDV RLuc 12.6µM
COC(=O)c1ccc(NC(=O)CN(C)S(=O)(=O)c2ccc3c(c2)CCCC(=O)N3)cc1	none
Nc1nc(F)nc2c1ncn2[C@@H]1O[C@H](CO)[C@@H](O)[C@@H]1O	FMDV RLuc 14µM, FMDV FLuc inconclusive
O=C(c1ccncc1)N1CCN(Cc2c[nH]c3ccccc23)CC1	none
Cc1cc(C(=O)CN(C)CC(=O)Nc2ccccc2Br)c(C)n1CCc1cccs1	FMDV FLuc inconclusive
COc1ccc(CNC(=O)c2nc(-c3ccccc3)oc2C)cc1OC	FMDV RLuc 18µM, FMDV FLuc inconclusive
Cc1ccc(C(=O)/C=C/c2c(C)n[nH]c2C)cc1C	none
O=C(CSc1nc(C(F)(F)F)nc2ccccc12)Nc1ccc(O)cc1	none
CCCn1ccc2c(OCC(=O)NCc3ccc(C)cc3)cccc2c1=O	none
CN(CC(=O)Nc1ccc(OC(F)(F)F)cc1)S(=O)(=O)c1ccc2c(c1)CCC(=O)N2	FMDV RLuc inconclusive, FMDV FLuc 22µM
O=C(c1ccccc1F)N(Cc1ccc2[nH]ccc2c1)C1CC1	none
CCOc1ccc(NC(=O)COc2ccc(OC)cc2)c2cccnc12	none
CCCOc1ccc(C(=O)Nc2ccc(NC(=O)c3ccc(Br)cc3)cc2)cc1	none
Cc1cc(N2CCCC2)nc(Nc2ccc(NC(=O)c3c(F)cccc3F)cc2)n1	none
O=Cc1ccc(OCC2CC2)c2ccccc12	FMDV RLuc 5.6µM, FMDV FLuc inconclusive
CC(=O)Nc1ccc(S(=O)(=O)N2CCC(Oc3ccc(-n4cnnn4)cc3)CC2)cc1	none
CN(Cc1ccc2c(c1)OCO2)C(=O)c1nn(-c2ccccc2)c(=O)c2ccccc12	none
COc1ccc(F)cc1C(=O)/C=C/c1ccc(C#N)cc1	none
Cc1nc2cc(F)ccc2cc1C(=O)NCc1ccc(C(=O)N2CCCC2)cc1	FMDV RLuc 2.5µM, FMDV FLuc 6.3µM
COc1cc(OC)cc(-c2cc3nc(C)c(CCC(=O)NCc4ccccc4)c(C)n3n2)c1	FMDV FLuc inconclusive
COc1ccccc1CC(=O)N1CCN(c2nc(-c3ccc(Cl)cc3)no2)CC1	FMDV RLuc 7.1µM, FMDV FLuc inconclusive
CC1=C(C)C(c2cn(C)c3ccccc23)N(Cc2ccccc2)C1=O (configuration not stated)	none
COc1cc(CNCC2CCNCC2)ccc1OCc1ccccc1Cl	FMDV RLuc 35.5µM, FMDV FLuc inconclusive
O=C(NC1CCCCCC1)c1ccc2ncsc2c1	none
O=[N+]([O-])C(Cl)C(=Nc1ccc(Br)cc1)n1nnc2ccccc21 (configuration not stated)	FMDV FLuc inconclusive
COc1ccc(NC(=O)CSc2nc3nc(C)cc(C)n3n2)cc1	none
